Assay outcomes (PubChem BioAssay)
HT1080 IDH1KD tx: kills HT-1080 cells with IDH1 knockdown. Potency, µM (top dose mostly 46.1 µM), hits mostly cytotoxic. AID 686971. 360,000 compounds, 2% hits. HT-1080 IDH1 knockdown viability, ATP luminescence, 48 h
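CellTiter-Glo luminescence after 48 h compound exposure at 37 degrees C of IDH1-knockdown HT-1080 cells in 5% FBS RPMI. %Activity scaled between DMSO wells and cell-free media wells, with curves fitted and assigned curve classes.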
ATXN2 expr inh: reduces ATXN2 reporter expression in HEK-293 cells; 360,000 compounds, 0.72% hits; Potency, µM (top dose mostly 57 µM), actives largely listed as inhibitors; AID 1745845; HEK-293 ATXN2-luciferase reporter, luminescence, 24 h; note: nearly all actives have a fitted effect of over 55% in size
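qHTS (up to 57 uM final) was run with 24 h compound exposure of reporter cells at 37 °C. Each well was multiplexed: SteadyGlo luminescence measured ATXN2-luciferase expression after a fluorogenic Gly-Phe-AFC viability readout (25 uM final).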
ATXN viability: cell viability loss in ATXN counter-screen. Potency, µM (doses to about 56.7 µM), actives largely listed as cytotoxic. AID 651635. 400,000 compounds, 0.49% hits. S2 cells (HEK-293 line with an ATXN2-luciferase reporter) viability, CellTiter-Fluor protease fluorescence, 24 h; note: nearly all actives have a fitted effect of over 40% in size
HT1080NT lethal: kills 2HG-producing HT-1080-NT fibrosarcoma cells | Potency, µM (series often up to 46.1 µM), actives largely listed as cytotoxic | AID 686970 | HT-1080-NT fibrosarcoma viability, CellTiter-Glo ATP luminescence, 48 h | 360,000 compounds, 1.6% hits;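 note: NT is the 2HG producing partner of a matched IDH1 knockdown line; nearly all actives have a fitted effect of over 55% in size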
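Read-out is CellTiter-Glo luminescence after 10 minutes at room temperature, following 48 hours' compound treatment of HT-1080-NT cells (750 cells/well, RPMI, 5% FBS, 37 degrees C).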
KB-V1 MDR tox: KB-V1 MDR subline cytotoxicity; KB-V1 MDR cells viability, CellTiter-Glo, 72 h; Potency, µM (doses to about 46.1 µM), usual class: cytotoxic; 400,000 compounds, 3.4% hits; AID 1347076; note: nearly all actives have a fitted effect of over 60% in size
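Cytotoxicity toward P-gp-expressing KB-V1 cells was determined as loss of CellTiter-Glo luminescence after 72 h at 37 degrees C. Compounds were tested in quantitative HTS format across a concentration range, with curves fitted to normalized data.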
KB-3-1 cytotox: KB-3-1 parental cell cytotoxicity; KB-3-1 viability, CellTiter-Glo ATP luminescence, 72 h; Potency, µM (top dose mostly 46.1 µM), actives largely listed as cytotoxic; 400,000 compounds, 1.4% hits; note: nearly all actives have a fitted effect of over 60% in size
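Parental KB-3-1 adenocarcinoma cells in phenol-red-free DMEM with 10% FBS were pin-treated with compounds at several concentrations, incubated 72 h at 37 °C, and viability read by CellTiter-Glo luminescence; concentration-effect curves were fitted after normalization.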
Numbers stand for hits; - = inactive; ? = inconclusive; . = no result shown; [ ] = dose if it differs, or a comment. Sampled rows, rich in hits. Any-hit rate of the full collection: about 6.2%. Calls come from the whole dose curve; as a rule, active = well fitted curve in the direction sought with a large enough effect; inconclusive = small, poorly fitted or top-dose-only effect, or another doubt; inactive = no such curve, though single readings can be large; an effect the other way counts as inactive or inconclusive.

SMILES | HT1080 IDH1KD tx | ATXN2 expr inh | ATXN viability | HT1080NT lethal | KB-V1 MDR tox | KB-3-1 cytotox
CCCCOC(=O)c1ccc(Nc2ncnc3nc[nH]c23)cc1 | - | - | - | - | - | -
CCOc1ccc(-c2csc(/C(C#N)=C\c3ccc(O)c([N+](=O)[O-])c3)n2)cc1 | ? | ? | . | 14.6µM | 5.17µM | 20.6µM
COc1ccc(NC(=O)c2nc(S(C)(=O)=O)ncc2N(Cc2ccc(C)cc2)Cc2ccco2)cc1Cl | . | - | - | . | - | -
O=c1c(Cl)c(Cl)cnn1Cc1nnc(-c2ccccc2Br)o1 | 9.2µM | ? | . | 11.6µM | ? | -
CCN(CC)CCNc1cc(C)nc2c1C(=O)C(=O)C=C2N1CCCCC1 | - | . | 14.1µM | - | ? | -
COc1cccc(-c2nc(-c3ccccn3)no2)c1 | ? | ? | - | ? | ? | ?
Nc1c(C(=O)Nc2ccc3c(c2)OCCO3)nnn1Cc1ccc(Br)cc1 | - | - | - | - | - | -
Cc1sc(NC(=S)NC(=O)CCc2ccccc2)c(C(N)=O)c1C | ? | - | ? | 0.16µM | ? | 0.18µM
COCCOC(=O)c1[nH]c2c(c1C)C(=O)CC(c1ccc(N(C)C)cc1)C2 (centres undefined) | - | - | - | - | - | -
Cc1cccc(NS(=O)(=O)c2cccc(C(=O)NCC(c3ccc(F)cc3)N3CCOCC3)c2)c1 (centres undefined) | - | - | - | - | 21µM | ?
C=CCn1nc([N+](=O)[O-])nc1Sc1cccc2cccnc12 | ? | 22.4µM | . | ? | 8.2µM | ?
CCOC(=O)C1CCN(c2c(C(=O)c3ccc(OCC)cc3)cnc3ccc(OC)cc23)CC1 | . | ? | ? | . | ? | -
CN(C)c1ccc(N=Nc2ccc(S(=O)(=O)O)cc2)cc1 | . | . | . | . | - | -
CCN(CC)c1ccc(NC(=O)CSc2nc(C3CC3)nc3ccccc23)cc1C | 6.5µM | - | - | 9.2µM | 6.5µM | 4.6µM
CCc1c(C)nc2ncnn2c1NCCc1ccc(OC)cc1 | 3.55µM | - | - | 6.31µM | ? | 5.62µM
CCOC(=O)c1cn(-c2ccccc2)nc1-c1ccncc1 | - | - | - | - | 18.4µM | ?
CCOc1cc(/C=N/NC(=O)c2ccc(CN3CCOCC3)cc2)ccc1OC | - | - | - | - | - | -
Cc1cc(C)n2nc(SCC(=O)N3CCN(c4ccccc4)CC3)nc2n1 | - | - | ? | - | 12µM | -
CS(=O)(=O)N1CCN(c2ccccc2NC(=O)c2cccc3ccccc23)CC1 | - | - | ? | - | - | -
COc1cc(OC)c2c(C)cc(=O)oc2c1 | -[9.24 µM] | - | - | - | - | ?
COc1ccc(-c2cc(-c3ccc(F)cc3)nc3c2COc2ccc(F)cc2-3)cc1 | . | - | - | . | ? | -
Cn1nc(-c2ccccc2)nc1-c1ccccc1 | - | - | - | - | - | -
Cc1ccc(Cl)cc1NC(=O)Nc1nnc(N2CCCC(C)C2)s1 (centres undefined) | . | . | . | . | - | -
COC(=O)c1ccc(Cn2c(C)c(C(=O)NCc3ccc(C#N)cc3)sc2=O)o1 | ? | - | - | - | 23.1µM | -
COc1cc(/C=N/NC(=O)c2cc(-c3ccccc3OC(C)C)nc3ccccc23)ccc1O | ? | - | ? | - | 12µM | 18µM
SMILES | HT1080 IDH1KD tx | ATXN2 expr inh | ATXN viability | HT1080NT lethal | KB-V1 MDR tox | KB-3-1 cytotox
Cc1c(C(=O)N2CCCC(C)C2)sc2ncnc(NCCN3CCCCC3)c12 (centres undefined) | . | . | - | . | . | .
O=[N+]([O-])c1ccc(Oc2cccc(Br)c2)c2ccncc12 | ? | - | - | 21µM | ? | ?
COc1ccc(-c2nnnn2-c2ccccc2OC)cc1 | ? | - | - | ? | 13µM | ?
CC(=O)c1cnn(-c2ccccc2)c1C | - | -[11.3 µM] | - | - | - | -
Cc1ccc(NS(=O)(=O)c2cc3c(cc2Cl)NC(=O)C3)cc1C | . | . | . | . | - | -
CCOc1ccccc1NC(=O)c1cccc(NC(=O)c2ccco2)c1 | 2.3µM | - | ? | ? | ? | 2.6µM
COCc1ccc(C(=O)N2CCOc3ccc(CN4CCN(c5ccc(F)cc5)CC4)cc3C2)o1 | . | . | - | . | . | .
CC(=O)OCC1=C[C@@H]2OC(=O)C3=CO[C@@H](O[C@@H]4O[C@H](CO)[C@@H](O)[C@H](O)[C@H]4O)[C@H]1[C@@H]32 | - | - | - | - | - | -
CCCn1c2ccccc2c2cnn(CC(=O)NCCCN3CCN(c4ccccc4)CC3)c(=O)c21 | ? | ? | ? | 18µM | - | -
Cc1ccc(C(=O)c2cc([N+](=O)[O-])ccc2N2CCOCC2)c(C)c1 | ? | - | ? | ? | 0.58µM | 1µM
COc1ccccc1NS(=O)(=O)c1ccc2oc(SCc3ccc(C#N)cc3)nc2c1 | - | - | - | - | 9.2µM | -
O=C(Nc1ccc(Cl)c(Cl)c1)Nc1nc(-c2ccccc2)cs1 | - | - | - | - | 6.5µM | 12µM
Cc1cnc(NC(=O)Cc2ccc(S(=O)(=O)N3CCOCC3)s2)s1 | - | - | - | - | 23.1µM | -
Cc1ccc(NS(=O)(=O)c2cc(C(=O)O)ccc2Cl)cc1 | - | - | - | - | ? | -
CN(CC(=O)O)c1ccc(C=O)cc1 | . | . | . | . | - | -
O=C(NC1CCCCC1)c1cc([N+](=O)[O-])ccc1N1CCCCC1 | - | - | - | - | 9.2µM | -
Cc1cc(C(=O)N2CCN(c3cccc(Cl)c3)CC2)c(C)o1 | 16µM | - | - | ? | - | 23µM
COc1ccc(/C=N/NC(=O)c2cccc([N+](=O)[O-])c2)c2ccccc12 | - | 17.8µM | ? | - | - | -
CCOC(=O)[C@]12CCCC=C1N(CCc1ccc(OC)c(OC)c1)C(=O)[C@H](CC(=O)NCC13CC4CC(CC(C4)C1)C3)C2 | ? | . | . | - | ? | ?
CC(Nc1nc(-c2ccncc2)nc2ccccc12)c1ccccc1 (centres undefined) | - | - | - | - | - | -
C=CCn1c(SCC(=O)N(CC)C2CCS(=O)(=O)C2)nc2scc(-c3ccccc3)c2c1=O (centres undefined) | - | - | - | - | 10.3µM | -
COc1ccc2c(c1)CCc1c(C(=O)N3CCCCCC3)noc1-2 | - | - | - | - | 15µM | -
Cc1ccc2[nH]c(=O)c(CN(Cc3ccccc3)Cc3nnnn3Cc3ccco3)cc2c1 | . | . | . | . | - | -
Cc1ccc(NC(=O)COC(=O)c2ccccc2OCC(=O)Nc2ccc(Br)cc2)c(C)c1 | . | . | . | . | - | -
Cc1ccc(-n2ncc(C(=O)NCCCN3CCN(C)CC3)c2C2CCN(C(=O)OC(C)(C)C)CC2)cc1 | . | . | . | . | - | -
